Screening data from PubChem.
Rows were chosen to be rich in hits. Some 4.4% of all compounds tested hit in one or more screens of this group.
tim10-1 inh = tim10-1 yeast growth inhibition. inhibition, % at 20 µM. S. cerevisiae tim10-1 ts strain growth, BacTiter-Glo, 24 h. 2.2% of 330,000 active. AID 463190;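 active means inhibition of at least 40%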;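 further: mutant grown at 25 °C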
TIM10 inh = inhibits growth of TIM10 yeast strain | inhibition, % at 10 µM | 1.4% of 330,000 active | AID 463195 | S. cerevisiae TIM10 strain growth, BacTiter-Glo luminescence, 24 h;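 active means inhibition of 40% or more at the single tested concentration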;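 further: wild-type TIM10 isogenic control strain grown at permissive 25 °C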
SKKanGAS inh = inhibitors of SKKanGAS S. pyogenes growth in kanamycin (SK-promoter or general growth effect). inhibition, % at 7.5 µM. BacTiter-Glo, 6 h. AID 1662. 1.3% of 300,000 active;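 active means mean replicate score, as percent of positive control median, at least 50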;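 further: strain carries kanamycin resistance gene driven by streptokinase promoter and grows in 40 µg/ml kanamycin; loss of luminescence reflects streptokinase promoter inhibition or plain growth inhibition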
PfHsp90 yeast 2 = reduces growth (ATP signal) of yeast expressing P. falciparum Hsp90; S. cerevisiae expressing PfHsp90, BacTiter-Glo ATP, 48 h; yeast lacking PDR1 and PDR3 efflux regulators; inhibition, % at 9.4 µM; 0.32% of 310,000 active; AID 504621;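 active means every replicate shows inhibition above about 80%, whatever the replicate mean, limit read from the data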
tim23-1 inh = inhibits growth of tim23-1 mutant yeast; S. cerevisiae tim23-1 growth, BacTiter-Glo luminescence, 24 h; inhibition, % at 20 µM; 1.3% of 330,000 active; AID 463212;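 active means growth inhibition of the mutant yeast at or above 50%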;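 further: temperature-sensitive mutant grown at 25 °C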
TIM10 conf = TIM10 yeast growth inhibition, confirmed; 63% of 4,600 active; inhibition, % at 10 µM; S. cerevisiae tim10 strain growth, BacTiter-Glo luminescence, 24 h; shares compounds with TIM10 inh;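 active means inhibition of yeast growth at or above a set limit in either of two replicates at 10 µM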; further: this counterscreen used the strain with wild-type TIM10
Each line names hits and unclear results; the compound was inactive in the other large screens (follow-up assays come after a bar, where shown).

CN1c2ccccc2-c2nc3ccccc3n2C1c1ccccn1 (stereo unspecified)	TIM10 inh 43 | TIM10 conf inactive
Cc1cccc(COc2ccc(/C=N/NC(=O)c3nnn(-c4nonc4N)c3CN3CCCCC3)cc2)c1	TIM10 inh 42 | TIM10 conf inactive
CC(=NN=C(C)c1ccc(O)cc1)c1ccc(O)cc1	none (no result: tim10-1 inh, TIM10 inh, SKKanGAS inh, tim23-1 inh)
O=C(CSc1nnc(Cc2ccccc2)o1)Nc1ccc(N2CCOCC2)cc1	none (no result: SKKanGAS inh)
CC1CC(C)(C)CC2(C1)NC(=O)N(CC(=O)N1CCN(Cc3ccc(C#N)cc3)CC1)C2=O (stereo unspecified)	none (no result: SKKanGAS inh)
CSc1nnc(-c2ccc(S(=O)(=O)N3CCCCC3)cc2)o1	none
CC(=O)Cc1nsc(NC(=O)c2cccc(F)c2)n1	TIM10 inh 50.1 (no result: PfHsp90 yeast 2) | TIM10 conf inactive
Cc1ccc(NS(=O)(=O)c2ccc(NC(=O)c3ccc(Br)o3)cc2)c(C)c1	TIM10 inh 41.9 (no result: PfHsp90 yeast 2) | TIM10 conf inactive
C/C(CC1CC(COCC(C)C)OC1=O)=N\NC(N)=S (stereo unspecified)	TIM10 inh 96 | TIM10 conf inactive
COc1ccc2cc3cc(C(=O)NCCN4CCc5ccccc5C4)sc3nc2c1	TIM10 inh 69.3 | TIM10 conf 67.4
COc1ccccc1NC(=O)CN1CCN(c2ccccc2)CC1	none
CCN1c2ccccc2-c2nc3ccccc3n2C1c1ccco1 (stereo unspecified)	TIM10 inh 40 | TIM10 conf 35
Cc1cc(C)nc(SCc2cc(=O)c(OC(=O)c3ccco3)co2)n1	TIM10 inh 42 | TIM10 conf 37
COc1cc(/C=C(\C#N)C(=O)Nc2cccc3ncccc23)cc(OC)c1OC	TIM10 inh 42.0 | TIM10 conf inactive
CCCCCNC(=O)Cc1ccc(S(=O)(=O)N2CCOCC2)s1	none
Cc1cc2[nH]c3c(c[n+](C)c4ccccc34)c2cc1C	TIM10 inh 66 | TIM10 conf 59
COCCN(CCOC)Cc1cc(=O)oc2cc3c(cc12)CCC3	none (no result: PfHsp90 yeast 2)
Cn1cc(/C=C2\SC(=O)N(c3ccc(O)cc3)C2=O)c2ccccc21	TIM10 inh 44 | TIM10 conf 38
COc1ccc(N2C(=O)CC(Sc3n[nH]c(-c4ccccc4)n3)C2=O)cc1 (stereo unspecified)	none
CC(C)CCOC(=O)C[N+](C)(C)CCOC1CC2CCC1(C)C2(C)C (stereo unspecified)	none
O=[N+]([O-])c1nn(-c2ccc3c(c2)OCCO3)n(O)c1=NCCCO	none
CCC(=O)Nc1ccc2c(c1)C(=O)c1ccccc1C2=O	TIM10 inh 42 | TIM10 conf inactive
N#Cc1nc(-c2ccco2)oc1NCCc1ccccc1	TIM10 inh 65 | TIM10 conf 57
O=C(COC(=O)Cc1c[nH]c2ccccc12)Nc1cc(S(=O)(=O)N2CCOCC2)ccc1Cl	none (no result: SKKanGAS inh)
CCCCN(C(=O)CCCc1nc2ccccc2s1)c1c(N)n(CC(C)C)c(=O)[nH]c1=O	none (no result: SKKanGAS inh)
N/C(=N/O)c1nc(N2CCCC2)nc(N(c2ccccc2)c2ccccc2)n1	TIM10 inh 53 | TIM10 conf 36
COc1ccc(NC(=S)N/N=C2\CC(C)(C)Oc3ccc(O)cc32)cc1	TIM10 inh 41.1 | TIM10 conf inactive
COc1cccc(CNCC(=O)NC(=O)NC2CCCC2)c1	none (no result: SKKanGAS inh)
CCC(C)NC(=O)c1cc2cc3ccc(OC)cc3nc2s1 (stereo unspecified)	TIM10 inh 45.8 | TIM10 conf inactive
CC(=O)c1ccc(NC(=O)C(C)Sc2nnc(C3CCCCC3)o2)cc1 (stereo unspecified)	none (no result: PfHsp90 yeast 2)
Cc1ccc(C)c(NC(=O)c2ccccc2C(=O)c2ccccc2)c1	TIM10 inh 41 (no result: PfHsp90 yeast 2) | TIM10 conf inactive
Cc1ccc(S(=O)(=O)N2CCc3ccccc3C2CN2C(=O)c3ccccc3C2=O)cc1 (stereo unspecified)	TIM10 inh 43 | TIM10 conf inactive
Cc1ccccc1Nc1nc(Nc2ccccc2C)nc(SC2=NCCS2)n1	TIM10 inh 42 | TIM10 conf 45
COc1ccc(S(=O)(=O)n2nc(OC(=O)c3ccccc3)cc2N)cc1	TIM10 inh 49 | TIM10 conf inactive
COc1cccc(C2NC(=O)c3ccccc3O2)c1OCc1ccccc1F (stereo unspecified)	TIM10 inh 43 | TIM10 conf inactive
CS(=O)(=O)c1ccc(Sc2nc3ccccc3[nH]2)c([N+](=O)[O-])c1	none
COc1ccc(NC(=O)COC(=O)CCNC(=O)c2ccco2)cc1Cl	none (no result: SKKanGAS inh)
CC(NC(=O)c1cc2cc(Br)ccc2oc1=N)c1ccccc1 (stereo unspecified)	none
Cc1ccccc1NC(=S)N/N=C/C(C)c1ccccc1 (stereo unspecified)	TIM10 inh 41 | TIM10 conf inactive
CCOc1ccc(-n2cnc3scc(-c4ccc(OC)c(OC)c4)c3c2=O)cc1	TIM10 inh 41 (no result: PfHsp90 yeast 2) | TIM10 conf inactive
O=C(O)COc1ccccc1/C=N/n1c(C2CCCCC2)n[nH]c1=S	none
COc1cccc(CC(=O)OC(C)C(=O)Nc2ccc(N3CCOCC3)cc2)c1 (stereo unspecified)	none (no result: PfHsp90 yeast 2)
CC(C)(C)c1ccc(OCCNC(=S)Nc2ccccc2)cc1	TIM10 inh 54 | TIM10 conf 39
CN(C)CCCn1c(SCC(=O)Nc2nc(-c3cccc(Br)c3)cs2)nc2ccccc2c1=O	TIM10 inh 43.2, SKKanGAS inh 97.0 | TIM10 conf inactive
CCOC(=O)C1=C(C)Nc2nc(SCC)nn2C1c1ccc(OC)cc1 (stereo unspecified)	none
COc1ccc(-c2coc3cc(O)cc(O)c3c2=O)cc1OC	none
CC(C)C(=O)N1CCN(c2ccccc2NC(=O)c2ccco2)CC1	none
Cc1ccc2nc(-c3ccc4c(c3)NC(=O)CO4)cn2c1	TIM10 inh 46 | TIM10 conf 45
Cc1ccc(C(=O)N2CC3(C(C)C)CN(C(=O)c4ccc(C)cc4)CC(C(C)C)(C2)C3=O)cc1	TIM10 inh 44 | TIM10 conf inactive
Cc1cccc(NC(=S)NN(Cc2ccccc2)c2ccccc2)c1C	TIM10 inh 43 | TIM10 conf inactive
C/C(Cl)=C\Cn1c(O)c(N=NC(N)=S)c2cc(Br)ccc21	TIM10 inh 42, SKKanGAS inh 80 | TIM10 conf 48
O=C1C2C3C=CC(C4CC34)C2C(=O)N1c1cccc2ccccc12 (stereo unspecified)	none
CC(C)(C)C1CCC(CN2CCC(CN3C(=O)C(=O)NC[C@@H]3Cc3ccccc3)CC2)CC1 (stereo partly specified)	none (no result: tim10-1 inh, TIM10 inh, SKKanGAS inh, tim23-1 inh)
O=C(NCc1ccccc1Cl)C1=CC=CN2CCS(=O)(=O)N=C12	none (no result: SKKanGAS inh)
Cc1cccc(NC(=S)N/N=C/C(C)c2ccccc2)c1C (stereo unspecified)	TIM10 inh 41 | TIM10 conf 36
COc1ccc(C(=O)Oc2cc3c4c(c2)C(C)=CC(C)(C)N4C(=O)C3=O)cc1OC	TIM10 inh 46 | TIM10 conf 48
CSCCC(NC(=O)c1cccc(C)c1)C(=O)NNC(=O)c1cccs1 (stereo unspecified)	none (no result: SKKanGAS inh, PfHsp90 yeast 2)
COC(=O)C1=C(N)Oc2cc(N(C)C)ccc2C1c1ccccc1OC (stereo unspecified)	TIM10 inh 42 | TIM10 conf inactive
CCCN=C(C)c1c(-c2ccccc2)[nH]n(-c2nc3ccccc3s2)c1=O	TIM10 inh 45.4 (no result: PfHsp90 yeast 2) | TIM10 conf 39.5
